Measured values as given in PubChem BioAssay (EPA / NIEHS).
Active and inactive are the calls of the source. How the source made its calls: active means hit-call score of the fitted dose curve at least 0.9, where 1 is the maximum; inactive means score below 0.9.

Experiment: ATG_PXRE_CIS: Attagene CIS-FACTORIAL HepG2 Assay for human Pregnane X Receptor Element (PXRE) (AID 2282957)
Settings: HepG2 Attagene CIS-FACTORIAL PXRE reporter, mRNA; actives raise or lower the signal
Method: ATG_CIS is a cell-based, multiplexed-readout assay that uses HepG2, a human liver cell line, with measurements taken at 24 hours after chemical dosing in a 24-well plate.ATG_PXRE_CIS is one of 52 assay component(s) measured or calculated from the ATG_CIS assay. It is designed to make measurements of mRNA induction, a form of inducible reporter, as detected with fluorescence intensity signals by Reverse transcription polymerase chain reaction (RT-PCR) and Capillary electrophoresis technology.Data from the assay component ATG_PXRE_CIS was analyzed into 1 assay endpoint. This assay endpoint, ATG_PXRE_CIS, was analyzed with bidirectional fitting relative to DMSO as the negative control and baseline of activity. Using a type of inducible reporter, measures of mRNA for gain or loss-of-signal activity can be used to understand the reporter gene at the transcription factor-level as they relate to the gene NR1I2. Furthermore, this assay endpoint can be referred to as a primary readout, because this assay has produced multiple assay endpoints where this one serves a reporter gene function. To generalize the intended target to other relatable targets, this assay endpoint is annotated to the nuclear receptor intended target family, where the subfamily is non-steroidal.
Human liver HepG2 cells are transiently transfected with multiple reporter transcription units (MRTUs) in 6-well plates using FuGene 6 reagent (Roche; 3 ml FuGene/1 mg DNA). The MRTU constructs are regulated by a cis-regulating element (promoter). […] A major difference between the CIS and TRANS system is that in CIS activities of endogenous TFs are measured, whereas the TRANS assay evaluates changes in activities of exogenous, chimeric NR-Gal4 proteins. […] At the end of 24 hour incubation, total RNA was isolated using TriZol reagent (Invitrogen). The isolated RNA is then reverse-transcribed using oligo(dT) primer and Mo-MLV reverse transcriptase (Invitrogen) with DNAse I (Ambion) treatment for 30 min. The one-tenth of the produced cDNA was amplified by PCR using Taq DNA polymerase (Invitrogen) and two reporter sequence-specific primers. The PCR products were fluorescently labeled by primer extension with 6-arboxyfluorescein (6-FAM) 5'-labeled reporter sequence-specific primer (2 min at 95 C, 20 s at 68 C and 10 min at 72 C) and these products were digested with 5U of HpaI (New England Biolabs) for 2h at 37 C. The fragments were purified using Qiaquick PCR columns (Qiagen), analyzed on an ABI 3130xL genetic analyzer (Applied Biosystems) with peak positions identified by using a set of X-rhodamine (ROX)-labeled MapMarker1000 molecular weight standards (BioVentures). The raw capillary electrophoresis data was processed using Attagraph software (Attagene).

Q: For `C[C@]12CC[C@H]3C(=CCc4cc(O)ccc43)[C@@H]1CCC2=O`, which AC50 is on record?
A: 26.6 µM (active)

Q: Which outcome does the source give for `Cc1cnccn1` here?
A: inactive

Q: Which outcome does the source give for `Brc1nc2ccccc2s1` here?
A: inactive

Q: Which outcome does the source give for `OCCCC(F)(F)C(F)(F)C(F)(F)C(F)(F)C(F)(F)C(F)(F)C(F)(F)C(F)(F)F` here?
A: inactive

Q: For `Nc1c(Br)cc([N+](=O)[O-])cc1Br`, which AC50 is on record?
A: 26.7 µM (active)

Q: With `CC(C)=CCCC(C)O` (stereo not given) as the compound, how does the outcome read?
A: inactive

Q: For `O=C(O)C(F)(F)C(F)(F)C(F)(F)OC(F)(C(F)(F)F)C(F)(F)F`, which AC50 is on record?
A: 39.8 µM (active)

Q: Which outcome does the source give for `O=C(O)C(F)(F)C(F)(F)C(F)(F)C(=O)O` here?
A: inactive

Q: Which outcome does the source give for `O=S(=O)(O)c1ccc(Cl)cc1` here?
A: inactive

Q: For `COCCC(=O)OC`, which outcome is on record?
A: inactive

Q: With `O=S(=O)(O)CCC(F)(F)C(F)(F)C(F)(F)C(F)(F)F` as the compound, how does the outcome read?
A: inactive

Q: For `COCCOCCC[Si](C)(O[Si](C)(C)C)O[Si](C)(C)C`, which AC50 is on record?
A: 0.752 µM (active)

Q: Which AC50 does the source give for `OCC(F)(F)C(F)(F)C(F)(F)C(F)(F)C(F)(F)C(F)(F)CO` here?
A: 70.6 µM (active)

Q: For `OC(O)C(F)(F)C(F)(F)F`, which outcome is on record?
A: inactive

Q: For `O=C(c1ccccc1)c1ccc(Cl)cc1`, which AC50 is on record?
A: 27.5 µM (active)

Q: For `O=C(Cl)C(F)(F)C(F)(F)C(F)(F)C(F)(F)C(F)(F)C(F)(F)C(F)(F)F`, which outcome is on record?
A: inactive

Q: For `O=c1cccc[nH]1`, which outcome is on record?
A: inactive

Q: Which outcome does the source give for `O=S(=O)(O)CCC(F)(F)C(F)(F)C(F)(F)C(F)(F)C(F)(F)C(F)(F)C(F)(F)C(F)(F)F` here?
A: inactive

Q: Which AC50 does the source give for `Cc1cc(O)c(C(C)(C)C)cc1C(C)(C)C` here?
A: 2.92 µM (active)

Q: Which AC50 does the source give for `Cc1ccc2c(c1)OCC(=O)CO2` here?
A: 77 µM (active)

Q: Which outcome does the source give for `O=C1C=CC(=O)N1c1ccccc1` here?
A: inactive

Q: With `CCc1ccc(C)nc1` as the compound, how does the outcome read?
A: inactive

Q: For `CCc1cccc(C)c1N(C(=O)C(=O)O)C(C)COC` (stereo not given), which outcome is on record?
A: inactive

Q: For `CCOC(OCC)OCC`, which AC50 is on record?
A: 28 µM (active)

Q: Which AC50 does the source give for `CCN=C1C=CC(=C(c2ccc(N(CC)CC)cc2)c2ccc(N(CC)CC)cc2)c2ccccc21` here?
A: 1.23 µM (active)

Q: For `CC(C)(C)c1cc(CCC(=O)NCCCCCCNC(=O)CCc2cc(C(C)(C)C)c(O)c(C(C)(C)C)c2)cc(C(C)(C)C)c1O`, which AC50 is on record?
A: 0.169 µM (active)

Q: Which outcome does the source give for `CN(C(=O)C(F)(F)C(F)(F)C(F)(F)F)[Si](C)(C)C` here?
A: inactive

Q: With `c1ccc(C[P+](c2ccccc2)(c2ccccc2)c2ccccc2)cc1` as the compound, how does the outcome read?
A: inactive

Q: For `C[Si](C)O[Si](C)C`, which outcome is on record?
A: inactive

Q: Which AC50 does the source give for `CCOC(=O)CC(=O)C(F)(F)C(F)(F)F` here?
A: 75.8 µM (active)

Q: Which AC50 does the source give for `Cc1ccc(O)c(-n2nc3ccccc3n2)c1` here?
A: 12.2 µM (active)

Q: With `O=C=Nc1cccc2c(N=C=O)cccc12` as the compound, how does the AC50 read?
A: 1.82 µM (active)

Q: For `O=C1c2ccccc2C(=O)c2c(Cl)cccc21`, which AC50 is on record?
A: 0.997 µM (active)

Q: With `CC(C)(C)c1cc(CCC(=O)OCC(COC(=O)CCc2cc(C(C)(C)C)c(O)c(C(C)(C)C)c2)(COC(=O)CCc2cc(C(C)(C)C)c(O)c(C(C)(C)C)c2)COC(=O)CCc2cc(C(C)(C)C)c(O)c(C(C)(C)C)c2)cc(C(C)(C)C)c1O` as the compound, how does the AC50 read?
A: 21.3 µM (active)

Q: With `CCN(CC)c1ccc(N=Nc2ccccc2)cc1` as the compound, how does the AC50 read?
A: 3.99 µM (active)

Q: For `O=C(O)C(F)(F)C(F)(F)C(F)(F)C(F)(F)C(F)(F)C(F)(F)C(F)F`, which AC50 is on record?
A: 27.6 µM (active)

Q: Which outcome does the source give for `CCN=c1cc2oc3cc(NCC)c(C)cc3c(-c3ccccc3C(=O)OCC)c-2cc1C` here?
A: inactive

Q: Which outcome does the source give for `O=C(F)C1(F)C(F)(F)C(F)(F)C(F)(F)C(F)(F)C1(F)F` here?
A: inactive

Q: With `O=C1c2c(O)ccc(Nc3ccc(CCO)cc3)c2C(=O)c2c([N+](=O)[O-])ccc(O)c21` as the compound, how does the AC50 read?
A: 6.06 µM (active)

Q: Which AC50 does the source give for `Nc1cc([N+](=O)[O-])cc(Cl)c1O` here?
A: 5.15 µM (active)
